# Results as given in the supplement of paper PMC3334620.
# The full ranking holds about 33,000 sequences; the median of “E-score (-0.5 to 0.5)” is about -0.016, and the highest 2% start at about 0.31. This excerpt belongs to a sample that is enriched for the highest values.
# Target: Cst6 (UniProt P40535)
# Experiment: PBM E-score (8-mer binding enrichment) (E-score (-0.5 to 0.5)); higher = stronger / more preferred TF binding
# Settings: protein concentration: 200 nM; construct: GST-DNA-binding domain
# Procedure: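 Universal 'all 10-mer' protein binding microarrays (Agilent AMADID 015681) probed with GST-tagged S. cerevisiae TFs (full-length or DBD) made by in vitro transcription/translation (PURExpress), about 100-200 nM. Bound TF was detected with fluorescent anti-GST. Each ungapped 8-mer (which stands for itself and its reverse complement) is scored by the PBM enrichment score (E-score), a modified Wilcoxon-Mann-Whitney statistic from -0.5 to +0.5, computed with the Universal PBM Analysis Suite. Scale: above 0.35 generally sequence-specific binding.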
# Sequence of UniProt P40535 (P40535 whole entry): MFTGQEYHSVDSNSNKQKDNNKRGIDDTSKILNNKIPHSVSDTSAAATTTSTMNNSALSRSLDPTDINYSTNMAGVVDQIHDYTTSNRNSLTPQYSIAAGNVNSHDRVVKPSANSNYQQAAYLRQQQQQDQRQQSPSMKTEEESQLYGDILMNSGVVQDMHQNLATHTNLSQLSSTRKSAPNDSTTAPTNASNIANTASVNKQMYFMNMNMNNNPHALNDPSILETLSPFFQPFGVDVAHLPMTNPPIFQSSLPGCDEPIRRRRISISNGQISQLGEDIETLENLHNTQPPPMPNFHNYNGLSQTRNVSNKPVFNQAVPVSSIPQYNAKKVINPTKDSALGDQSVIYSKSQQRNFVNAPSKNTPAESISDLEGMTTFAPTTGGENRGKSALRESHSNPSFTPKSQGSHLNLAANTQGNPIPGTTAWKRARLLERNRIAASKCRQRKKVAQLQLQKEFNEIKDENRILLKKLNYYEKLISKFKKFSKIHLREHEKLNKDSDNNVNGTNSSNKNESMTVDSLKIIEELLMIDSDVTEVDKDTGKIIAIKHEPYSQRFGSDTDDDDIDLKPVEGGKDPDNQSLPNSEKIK
row,Sequence,PBM E-score
1,CATGATCA,0.231
2,GACATGAC,0.275
3,ATTTGTGA,0.146
4,CATATTAC,0.261
5,GTTTATTA,0.164
6,CAAGGTTC,-0.155
7,CGCCGTGA,0.221
8,TATAGGCA,-0.112
9,GCGATGCA,-0.255
10,CTACATCA,0.302
11,CGGTCGTA,-0.304
12,CAACACCC,-0.142
13,GGCCCTGA,-0.208
14,AGACAAAT,0.159
15,ACTATGTC,0.0789
16,ATGTCACC,0.465
17,AAGCGTCA,0.336
18,CCTCACTC,0.0262
19,AGCATGCA,-0.103
20,GGGACGAA,-0.214
21,AACTGCCT,0.129
22,ATGACAAG,0.134
23,ACGCGTCC,-0.129
24,CACGGCGC,0.357
25,GTTATGTA,0.165
26,ATGCCTCC,-0.0323

row,Sequence,PBM E-score
1,TGAACCAA,0.184
2,GATGATTA,0.2
3,AGAAATCG,-0.0866
4,GCCGTGCA,0.279
5,GGTGCGTA,-0.062
6,AATGATTC,0.225
7,GCGTAAGC,0.0902
8,ACCGGTCA,-0.0152
9,AATTTTAT,0.346
10,CAATGAAA,0.153
11,ATTATGGC,0.0901
12,CAACTGAC,0.0886
13,CATCGCCA,0.0609
14,GACGAAAA,0.329
15,ACTCGTCC,-0.094
16,GACATTGA,0.096
17,CCTCACCC,0.0853
18,AAATCATC,0.175
19,CTTATATC,0.291
20,ACTCGTCT,-0.018
21,CAACGTTA,0.119
22,ACGTATTA,0.33
23,CCTGGATC,-0.334
24,TACCTGCA,-0.0618
25,AATATGAG,0.132
26,ACGGCAGA,0.064

row,Sequence,PBM E-score
1,CCATCATC,0.146
2,CTATGTCA,0.392
3,CTCGAAAC,0.0781
4,AACGTATA,0.215
5,CGTGCGGA,0.0478
6,AACGGCGC,0.251
7,AATTATGG,0.0357
8,TTATCCAA,0.162
9,GTCAATGA,0.235
10,CGCGCGGA,0.131
11,ATCGCTGG,-0.217
12,CATAATTA,0.304
13,GTAATCTA,0.345
14,GGTGGCGA,-0.11
15,GGACGAAA,0.0732
16,AGATCATG,0.137
17,CATAGAGG,-0.0937
18,ATGATGAC,0.378
19,AGCTATCG,-0.106
20,AAATAATA,0.287
21,CCGGGCGC,-0.213
22,AGAAGTCA,0.0402
23,AAGCTTTC,0.0818
24,AATGTAAT,0.347
25,AGACATGG,-0.0372
26,GCGTAAAC,0.168

row,Sequence,PBM E-score
1,AGTAATGA,0.247
2,AGTAATCA,0.116
3,ATTCTGGA,0.122
4,CGACGTAA,0.451
5,ATGACGAG,0.398
6,ACGTAGCC,-0.0377
7,GCAGGAGA,-0.202
8,ACACTTAA,0.105
9,TCGCGTAA,0.314
10,TTATATAA,0.24
11,ATCATACA,0.268
12,AGCGCCGC,0.309
13,GGAGATCA,-0.0624
14,CCGTAACG,-0.0115
15,ACTAATTA,0.351
16,AAAATGAT,0.298
17,CAAACTAG,-0.195
18,CTGCGTTA,-0.204
19,AGCTTGGA,-0.274
20,GGCCGTGA,0.14
21,TCGTTACA,0.0818
22,CCTGCTTA,-0.0696
23,GTCATGAC,0.374
24,ATGATGAA,0.367
25,AGCCTTAT,-0.0913
26,ACGGCGCC,0.364

row,Sequence,PBM E-score
1,GCCGATAC,-0.136
2,CTCCTTTA,-0.251
3,ACTACGTG,-0.0819
4,CATACATG,0.0541
5,CTTCCTGA,0.112
6,TAAATAAA,0.289
7,ATTGGCCC,-0.36
8,CCAATGAC,0.314
9,AGGGCGTG,-0.115
10,ATCAGTTC,-0.0191
11,ATGTATGA,0.336
12,GGGTCATA,-0.0664
13,ATAATTAA,0.322
14,AAGCGTCG,-0.151
15,CGGTTAAG,-0.0846
16,AGGTAACT,0.106
17,ACTTGCTC,-0.198
18,GATACGGC,0.139
19,GTGCCGCA,0.362
20,ACTTAGCA,-0.0634
21,AGGAGCCT,-0.209
22,CTCATTGA,-0.0286
23,ACCGCAGG,-0.104
24,AATATATT,0.355
25,AAATTATA,0.278
26,AACTGATT,0.0959

row,Sequence,PBM E-score
1,ACGTATGC,0.32
2,GAGTTACC,-0.0903
3,CCTTCTCG,-0.264
4,CGAAAGCA,-0.0132
5,AGTCAATA,0.0835
6,CCGTAACC,-0.0836
7,CATTCCCG,0.0388
8,CTACGTAA,0.451
9,ACGTATAA,0.309
10,AAACGGCG,0.369
11,GCGCGTCC,-0.198
12,ACGACGCG,0.127
13,ACGGTCTG,-0.189
14,CACCGTTC,-0.0919
15,AATTGCGC,0.309
16,AGACGCAA,0.0971
17,ACGACGAA,0.0916
18,CGTTCTCC,-0.174
19,AGTCATAA,0.217
20,GTTGCGTA,0.264
21,CATCATTC,0.223
22,AAAGATGT,0.13
23,CCCAGGGA,-0.37
24,CCGGCATA,-0.15
25,GTTATAAA,0.269
26,AAATGATT,0.294

row,Sequence,PBM E-score
1,CATGATAA,0.155
2,AATTTTTA,0.228
3,AGGAACTC,-0.0807
4,ATAATGTA,0.203
5,CAGGCATC,-0.213
6,CCAAAGCC,-0.0189
7,ATATATAA,0.324
8,CGTCAGAC,0.287
9,TAGTGACA,0.338
10,AGGCAAAT,0.164
11,CTACCGTA,0.0736
12,TCCTCCGA,-0.395
13,CGTGACCA,-0.0809
14,ACGATGTC,0.0231
15,ATTGCGTC,0.34
16,CGATTACG,0.349
17,GCCGCCGC,0.205
18,AAATCCTA,0.0429
19,GAAATGAC,0.32
20,ACAGTGAA,0.146
21,CAAAAAAC,0.201
22,CCCGTTCC,-0.132
23,GTATGACA,0.323
24,AAAAATAA,0.292
25,CGGTGACA,0.266
26,GCATTAAA,0.163

row,Sequence,PBM E-score
1,ATAAGAAT,0.253
2,CAAGGCAG,-0.119
3,CAATAAGA,0.181
4,AACCTTAG,-0.158
5,CGTATTGC,0.0567
6,CTACTCCC,-0.156
7,ACTCGTGC,-0.103
8,ACGTCAAA,0.389
9,AAGTGACG,0.45
10,CCACGGCC,-0.0591
11,CCTCGTCA,0.308
12,ATGTCAGA,0.221
13,ATAAGAAC,0.248
14,CTGACGCA,0.332
15,CGTCATCC,0.473
16,GGTTGCGA,-0.0447
17,TGACGAAA,0.477
18,GAGAGAGC,-0.197
19,ACCGTCCC,-0.173
20,CAACGTCA,0.471
21,ACATCATA,0.443
22,CAGGGCCC,-0.335
23,GCGGCGCA,0.197
24,CTATATTA,0.333
25,GATTACAC,0.171
26,ACAATGGG,0.0198

row,Sequence,PBM E-score
1,ATGTTCGA,0.0764
2,TATCATGA,0.186
3,CACGTAAG,0.292
4,ACCATGAA,0.0849
5,CACAACCA,0.124
6,GTAATTTA,0.333
7,AAATGACG,0.466
8,AATCATAG,0.189
9,AGCCGCAT,0.338
10,AGGCTAAC,-0.114
11,GTAGTGAA,0.0467
12,AGGCGTGG,-0.196
13,AGCACGGC,0.198
14,ACAGGCGG,-0.104
15,GATTACGA,0.364
16,CCAAGCCG,-0.182
17,CCTAATGC,-0.0866
18,AGTATATG,0.111
19,CATTGAGG,-0.0774
20,ACTCATTG,-0.129
21,ACGTAACC,0.414
